# Assay results published in PubChem BioAssay (NCATS).
# Results filed as inconclusive are left out. Calls of active or inactive are those of the source. The call rests on the fitted dose curve; in most records, active means well fitted curve in the direction sought with a large enough effect; inconclusive means small, poorly fitted or top-dose-only effect, or another doubt; inactive means no such curve, though single readings can be large or run the other way.
# Target: Protein phosphatase 1D (Homo sapiens) (UniProt O15297)
# Sequence (O15297 whole entry, looked up): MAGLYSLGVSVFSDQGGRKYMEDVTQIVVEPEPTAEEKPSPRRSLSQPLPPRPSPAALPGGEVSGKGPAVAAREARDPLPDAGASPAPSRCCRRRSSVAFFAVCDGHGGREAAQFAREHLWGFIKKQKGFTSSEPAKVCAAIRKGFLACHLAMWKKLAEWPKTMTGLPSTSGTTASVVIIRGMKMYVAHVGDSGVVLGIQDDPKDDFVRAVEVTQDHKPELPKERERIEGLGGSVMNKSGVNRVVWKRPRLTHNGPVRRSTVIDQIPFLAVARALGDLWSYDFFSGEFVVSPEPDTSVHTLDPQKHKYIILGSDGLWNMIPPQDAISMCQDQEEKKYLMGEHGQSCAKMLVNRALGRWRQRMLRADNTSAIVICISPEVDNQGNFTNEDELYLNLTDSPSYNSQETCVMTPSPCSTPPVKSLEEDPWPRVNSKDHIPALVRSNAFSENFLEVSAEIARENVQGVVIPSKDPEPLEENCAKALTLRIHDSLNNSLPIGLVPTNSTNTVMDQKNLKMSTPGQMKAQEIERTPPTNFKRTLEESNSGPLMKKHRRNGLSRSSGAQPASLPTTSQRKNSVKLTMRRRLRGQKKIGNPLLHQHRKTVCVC
# Assay: Rhodamine-PBP qHTS Assay for Modulators of WT P53-Induced Phosphatase 1 (WIP1) (AID 1347425)
# Details: recombinant WIP1, Rhodamine-PBP phosphate fluorescence, real-time; series mostly up to 57.5 µM; activity change, negative = inhibition: at the top concentration
# Text: Assay Provider (PI): Nathan Coussens Ph.D.
# National Center for Advancing Translational Sciences (NCATS), Rockville, MD
# National Institute of Health (NIH), Bethesda, Maryland
# WT P53-Induced Phosphatase 1 (WIP1) is a member of the magnesium-dependent serine/threonine protein phosphatase (PPM) family and is induced by P53 in response to DNA damage. In several human cancers, the WIP1 protein is overexpressed, which is generally associated with a worse prognosis. Although WIP1 is an attractive therapeutic target, no potent, selective, and bioactive small-molecule modulator with favorable pharmacokinetics has been reported. Phosphatase enzymes are among the most challenging targets for small molecules because of the difficulty of achieving both modulator selectivity and bioavailability. Another major obstacle has been the availability of robust and physiologically relevant phosphatase assays that are suitable for high-throughput screening.
# Here, we describe two orthogonal biochemical WIP1 activity assays that utilize phosphopeptides from native WIP1 substrates. We optimized a RapidFire MS assay to quantify the enzymatically dephosphorylated peptide reaction product in a 384-well format. Additionally, a redshifted Rhodamine-PBP fluorescence assay was optimized in a 1,536-well format to enable real-time WIP1 activity measurements through the detection of the orthogonal reaction product, Pi. We validated these two optimized assays by quantitative high-throughput screening against the National Center for Advancing Translational Sciences (NCATS) Pharmaceutical Collection and used secondary assays to confirm and evaluate inhibitors identified in the primary screen.
# SEQUENCE No. (e.g., 1, 2, 3, etc.); […] (e.g., Cells, Incubation, Reagent, etc.); VALUE; DESCRIPTION
# 1; Reagent; 3 uL; WIP1 (6.7 nM), Rh-PBP (13.3 uM), columns 1-48
# 3; Library Compounds; 23 nL; NCATS Pharmaceutical Collection, column 5-48
# 4; Control Compounds; DMSO in column 2, GSK2830371 (57.5 uM, final) in 3-fold serial dilutions in column 3, GSK2830371 (1.15 uM, final) in column 4
# 5; Time; 1 hr; incubation
# 6; Detection; fluorescence (f0); ViewLux, excitation filter = 525 nm, emission filter = 598 nm
# 7; Reagent; 1 uL; VEPP-pS-QETFS (40 uM), columns 2-48
# 8; Detection; fluorescence (f1); ViewLux, excitation filter = 525 nm, emission filter = 598 nm
# NOTES (numbers refer to sequence above)
# 1 & 2; Black medium binding Greiner 1536-well plates (# 789176-F); assay buffer: 50 mM Tris-HCl pH 7.5, 30 mM MgCl2, 1mM TCEP, 0.1 mM EGTA, 75 ug/mL BSA; dispensed with a BioRaptr liquid handler (Beckman Coulter).
# 3 & 4; Kalypsys pintool (equipped with 1536 pinhead, Wako USA) transfer. Tip wash sequence: DMSO, methanol, 3 sec vacuum dry.
# 5; Room temperature incubation.
# 7; VEPPL-pS-QETFS in assay buffer dispensed with a BioRaptr; final reaction conditions: 5 nM WIP1, 10 uM VEPPL-pS-QETFS, 10 uM Rh-PBP, 50 mM Tris-HCl pH 7.5, 30 mM MgCl2, 1 mM TCEP, 0.1 mM EGTA, 75 ug/mL BSA.
# 8; Measurement taken at 1 min intervals for 11 min. Delta readout = f1 - f0.
row,SMILES,"activity change, negative = inhibition"
1,CCCCCCCCCCCCCCCC[n+]1ccccc1,11.8% (inactive)
2,Oc1ccccc1,10% (inactive)
3,CC(=O)Nc1c(I)c(NC(C)=O)c(I)c(C(=O)O)c1I,3.12% (inactive)
4,CCc1cc2cc(OC)c(OC)cc2c(Cc2ccccc2)n1,30.5% (inactive)
5,CC(C(O)c1ccccc1)N(C)CCOC(c1ccccc1)c1ccccc1 (stereo not given),34.9% (inactive)
6,COC(=O)C1=C(C)NC(C)=C(C(=O)OCCc2ccc(N3CCN(C(c4ccccc4)c4ccccc4)CC3)cc2)C1c1cccc([N+](=O)[O-])c1 (stereo not given),-8.19% (inactive)
7,CC(=O)OCC(=O)Nc1cc(C#N)cc(NC(=O)COC(C)=O)c1Cl,44.7% (inactive)
8,Cc1c(C)c2c(c(C)c1OC(=O)CCC(=O)OCCO)CC[C@@](C)(CCC[C@H](C)CCC[C@H](C)CCCC(C)C)O2,21.5% (inactive)
9,CC1(C)O[C@@H]2C[C@H]3[C@@H]4CCC5=CC(=O)C=C[C@]5(C)[C@@]4(F)[C@@H](O)C[C@]3(C)[C@]2(C(=O)CO)O1,13.2% (inactive)
10,O=C(c1ccco1)N1CCNCC1,16.5% (inactive)
11,O=C1NCCN1CCN1CCC(c2cn(-c3ccc(F)cc3)c3ccc(Cl)cc23)CC1,24.3% (inactive)
12,CC(C)=CCNc1ncnc2c1ncn2[C@@H]1O[C@H](CO)[C@@H](O)[C@H]1O,13.5% (inactive)
13,CCOC(=O)c1ccc(OCCN2C[C@H](O)[C@@H](O)[C@H](O)[C@H]2CO)cc1,4.48% (inactive)
14,CC(Oc1c(Cl)cccc1Cl)C1=NCCN1 (stereo not given),13.4% (inactive)
15,COc1cc2c(cc1OC)C(=O)CC2,13.5% (inactive)
16,N#CSCC(=O)O,3.48% (inactive)
17,O=C1Nc2cc(Cl)ccc2Oc2ccccc21,-4.56% (inactive)
18,CCOC(=O)c1cc(=O)c2c(OCC(COc3cccc4oc(C(=O)OCC)cc(=O)c34)OC(=O)[C@@H](N)CCCCN)cccc2o1,18.4% (inactive)
19,CCCC(=O)OCOC(=O)C1=C(C)NC(C)=C(C(=O)OC)C1c1cccc(Cl)c1Cl (stereo not given),-19.3% (inactive)
20,Nc1c[n+](N2CCOCC2)no1,10.7% (inactive)

row,SMILES,"activity change, negative = inhibition"
1,CC(C)(C)C1CCC(CC2=C(O)c3ccccc3C(=O)C2=O)CC1 (stereo not given),-2.19% (inactive)
2,Nc1ccc(O)cc1,9.73% (inactive)
3,COC(=O)c1cc(Cl)c(NC(C)=O)cc1OC,10.4% (inactive)
4,CN1Cc2cc(C(=O)N3CCC(C4CCNCC4)CC3)ccc2N[C@@H](CC(=O)O)C1=O,1.24% (inactive)
5,COc1ccc2cc(C=O)ccc2c1,-11.5% (inactive)
6,O=C(CO)[C@@H](O)[C@H](O)[C@@H](O)CO,2.55% (inactive)
7,CCCCCOc1ccccc1/C(=C\SC)n1ccnc1,2.94% (inactive)
8,O=C1CC[C@H](C(=O)N2CCCCC2)N1,11.4% (inactive)
9,CC(=O)c1cc2ccccc2s1,1.9% (inactive)
10,CC(CC1c2ccccc2CCc2ccccc21)CN(C)C (stereo not given),22.7% (inactive)
11,COc1cc(C(=O)OC(COCCC(C)C)CN2CCOCC2)cc(OC)c1OC (stereo not given),5.25% (inactive)
12,Cc1cc(O)c(C)c(C)c1O,6.64% (inactive)
13,C[C@H](N)C(=O)N[C@@H](C)C(=O)NC1[C@H]2CN(c3nc4c(cc3F)c(=O)c(C(=O)O)cn4-c3ccc(F)cc3F)C[C@@H]12 (stereo not given in full),7.86% (inactive)
14,O=C1CCCc2c(O)cccc21,-6.5% (inactive)
15,Cc1cccc(OCC(O)CNC(C)(C)C)c1C (stereo not given),-1.83% (inactive)
16,Cc1sccc1Br,13.4% (inactive)
17,O=C(c1ccccc1)c1ccccc1,9.73% (inactive)
18,CC(C)OP(=O)(CP(=O)(OC(C)C)OC(C)C)OC(C)C,18.3% (inactive)
19,CC(=O)Nc1ccn(C2COC(COC(=O)c3ccccc3)O2)c(=O)n1 (stereo not given),4.92% (inactive)
20,CC(C)(C)c1nnc(NS(=O)(=O)c2ccccc2)s1,-6.88% (inactive)
